Experimental data taken from the supplement of paper PMC13380429.

Tested on: Vero E6 infected with SARS-CoV-2
Assay: inhibition of SARS-CoV-2 cytopathic effect; higher = more antiviral protection, active = above 15
Details: 48 h

Measured: inhibition of SARS-CoV-2 cytopathic effect

NC(=O)c1cc([N+](=O)[O-])cc([N+](=O)[O-])c1 [nitromide]
inactive: 1 nM 0.52% | 8.33 nM 1.05% | 100 nM 1.48% | 833.33 nM 0.38% | 10000 nM -0.05%

Cc1noc(C)c1-c1cc(O)cc([C@@H](O)c2ccccc2)c1
inactive: 1 nM -2.32% | 8.33 nM 1.84% | 100 nM -0.24% | 833.33 nM 1.24% | 10000 nM -8.49%

S=C=Nc1ccc(N=C=S)cc1 [bitoscanate]
inactive: 1 nM -1.75% | 8.33 nM 0.45% | 100 nM -0.83% | 833.33 nM 0.38% | 10000 nM -2.58%

Cc1ccc(NC(=O)CCCCCC(=O)Nc2ccccc2N)cc1
inactive: 1 nM 2.4% | 8.33 nM 1.59% | 100 nM 0.54% | 833.33 nM 1.31% | 10000 nM 3.57%

N[C@@H](Cc1c[nH]c2ccccc12)C(=O)O [tryptophan]
inactive: 1 nM -6.32% | 8.33 nM -7.31% | 100 nM -3.29% | 833.33 nM -4.07% | 10000 nM -10.4%

Cc1ccc(-n2sc(=O)n(Cc3ccc(F)cc3)c2=O)cc1
inactive: 1 nM 1.81% | 8.33 nM -0.78% | 100 nM 0.17% | 833.33 nM -0.22% | 10000 nM -3.39%

O=C(O)CSc1nnc(Br)n1-c1ccc(C2CC2)c2ccccc12 [lesinurad]
inactive: 1 nM -0.42% | 8.33 nM -0.65% | 100 nM 2.45% | 833.33 nM 0.63% | 10000 nM -2.06%

O=C1N=C2SCCN2C(=O)C1Cc1ccc(Cl)cc1 (stereo not given) [nuclomedone]
inactive: 1 nM -1.33% | 8.33 nM -3.69% | 100 nM 0.26% | 833.33 nM 0.58% | 10000 nM -2.17%

O=C(O)c1cc(=O)c2ccccc2[nH]1 [kynurenic-acid]
inactive: 1 nM 3.61% | 8.33 nM 1.12% | 100 nM 2.79% | 833.33 nM 2.98% | 10000 nM 1.89%

COC[C@@H](c1ccc(C(F)(F)F)cc1)N1CCN(C2(C)CCN(C(=O)c3c(C)ncnc3C)CC2)C[C@@H]1C [vicriviroc]
inactive: 1 nM -0.96% | 8.33 nM -0.11% | 100 nM -0.52% | 833.33 nM 0.02% | 10000 nM -0.9%

Clc1ccc2c(NCCNc3ccnc4cc(Cl)ccc34)ccnc2c1
inactive: 1 nM -2.64% | 8.33 nM 0.71% | 100 nM 5.21% | 833.33 nM 0.16% | 10000 nM 0%

C=CCNC1=C2C[C@@H](C)C[C@H](OC)[C@H](O)[C@@H](C)/C=C(\C)[C@H](OC(N)=O)[C@@H](OC)/C=C\C=C(/C)C(=O)NC(=CC1=O)C2=O [tanespimycin]
inactive: 1 nM -1.35% | 8.33 nM -0.13% | 100 nM -4.27% | 833.33 nM -0.63% | 10000 nM 3.92%

Nc1nc(N)c2nc(-c3ccccc3)c(N)nc2n1 [triamterene]
inactive: 1 nM 0.51% | 8.33 nM 2.72% | 100 nM 4.04% | 833.33 nM 0.17% | 10000 nM -2.92%

CC(C)(N)CC12CC3CC(CC(C3)C1)C2 [somantadine]
inactive: 1 nM -2.05% | 8.33 nM -1.35% | 100 nM -0.66% | 833.33 nM -1.44% | 10000 nM -6.1%

C=CC(=O)Nc1cccc(Oc2nc(Nc3ccc(N4CCN(C)CC4)cc3)ncc2Cl)c1
inactive: 1 nM -1.99% | 8.33 nM 1.76% | 100 nM -2.31% | 833.33 nM -12.8% | 10000 nM -1.76%

Cc1cc(SCc2sc(-c3ccc(C(F)(F)F)c(F)c3)nc2C)ccc1OCC(=O)O
inactive: 1 nM 0.88% | 8.33 nM 1.12% | 100 nM -2.76% | 833.33 nM -1.29% | 10000 nM -1.19%

O=c1[nH]c2ccccc2n1CCCN1CCC(n2c(=O)[nH]c3cc(Cl)ccc32)CC1 [domperidone]
inactive: 1 nM 0.36% | 8.33 nM -0.12% | 100 nM 1.41% | 833.33 nM 2.23% | 10000 nM -3.31%

CCN(CC)CCNC(=O)c1cc(Br)c(N)cc1OC [bromopride]
inactive: 1 nM -3.41% | 8.33 nM -1.83% | 100 nM -0.25% | 833.33 nM -3.5% | 10000 nM -1.74%
